92 molecules from PubChem BioAssay AID1851 (National Center for Advancing Translational Sciences (NCATS), 2009) can be followed below.

Molecules are shown by their SMILES. Hit rate of the full screen: of about 16,000 compounds, about 4,000 (25%) were called active. Roughly 26% stayed inconclusive and do not appear here. Calls come from the whole dose curve; as a rule, active = well fitted curve in the direction sought with a large enough effect; inconclusive = small, poorly fitted or top-dose-only effect, or effect the other way; inactive = no such curve, though single readings can be large or run the other way. The list is a sample of the results.
% is set by controls: 0 for no effect and ±100 for the full control effect.

Cytochrome P450 2C9 (Homo sapiens), sequence (P11712 whole entry, looked up): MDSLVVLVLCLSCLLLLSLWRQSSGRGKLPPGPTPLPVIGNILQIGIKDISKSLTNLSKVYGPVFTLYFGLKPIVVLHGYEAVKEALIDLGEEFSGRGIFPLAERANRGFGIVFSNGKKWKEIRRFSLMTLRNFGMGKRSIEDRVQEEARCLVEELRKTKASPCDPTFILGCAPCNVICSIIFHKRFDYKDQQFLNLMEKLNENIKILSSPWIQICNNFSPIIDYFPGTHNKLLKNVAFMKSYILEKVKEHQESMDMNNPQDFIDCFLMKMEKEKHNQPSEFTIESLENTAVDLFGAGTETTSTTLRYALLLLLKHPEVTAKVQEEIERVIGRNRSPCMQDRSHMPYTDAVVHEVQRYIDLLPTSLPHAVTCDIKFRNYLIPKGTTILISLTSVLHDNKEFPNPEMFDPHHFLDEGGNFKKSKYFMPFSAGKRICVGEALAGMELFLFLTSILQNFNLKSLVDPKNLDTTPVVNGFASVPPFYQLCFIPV

This test concerns the target Cytochrome P450 2C9 (Homo sapiens) (UniProt P11712). Briefly: Cytochrome panel assay with activity outcomes. The note with it: recombinant CYP, pro-luciferin dealkylation, luminescence, p450-cyp2c9; series mostly up to 57.1 µM.
As to `CN(C)CCn1c(C(=O)O)cc2ccccc21`, the AC50 result was “inactive”.
Still for that read-out and setting: the entry for `C#CCN(C)Cc1ccccc1` is “inactive”; for `Cc1ccccc1N1C(=O)c2cc(S(N)(=O)=O)c(Cl)cc2N[C@H]1C` it is “inactive”.
`COc1ccccc1CN1CCC2(CC1)CCN(C(=O)c1ccco1)CC2`: the AC50 entry was “inactive”.
With `CN(C)c1ncnc2ccc(-c3ccccc3C#N)cc12`, the activity, negative = inhibition is -7.24% [at 2.29 µM] (inactive).
For the molecule `CCOc1ccc(CNC(=O)C2CC(=O)N(C3CCCC3)C2)cc1OC` (configuration not stated), the AC50 entry is “inactive”.
For `N[C@@H](Cc1cccc([N+](=O)[O-])c1)C(=O)O`, the activity, negative = inhibition was 16.8% [at 11.4 µM] (inactive).
On the same count and under the same terms, the figure for `CO[C@H]1COC(=O)CCC[C@@H](C)[C@H](OC)COC(=O)[C@H]2CCCN2C(=O)C/C=C\[C@@H]1C` is 5.44% [at 11.4 µM] (inactive).
Regarding `COCCNc1nc(SCc2ccccc2)nc2sc3c(c12)CCC3`, the AC50 is 3.16 µM (active).
Regarding `Cc1c(Cl)cccc1NC(=O)CN1CCC(C(O)(c2ccccc2)c2ccccc2)CC1`, the AC50 was 2 µM (active).
For `CN(C)Cc1ccccc1-c1ccc2ncnc(N(C)C)c2c1`, the activity, negative = inhibition was 9.43% [at 2.29 µM] (inactive).
The same measure, in the same setting: the figure for `C[C@@H](c1ccccc1)N1C(=O)[C@H]2[C@@H]3[C@H](O)[C@H](O)CC(=O)[C@H]3CC[C@H]2C1=O` is -15.7% [at 11.4 µM] (inactive).
For `O=S(=O)(C=C(c1ccccc1)c1ccccc1)c1ccccc1`, the AC50 was 7.08 µM (active).
On the same count and under the same terms, the entry for `Cc1cc(Cl)ccc1Oc1ncc(-c2ccc(Cl)cc2)cn1` is “inactive”.
For `COc1ccc2[nH]cc(CCNc3cc(-c4cccnc4)ncn3)c2c1`, the activity, negative = inhibition was -3.3% [at 2.29 µM] (inactive).
Regarding `COc1ccc(C2=NOC(C(=O)NCCN3CCOCC3)C2)cc1` (configuration not stated), the AC50 entry was “inactive”.
Still for that read-out and setting: the value for `CCc1cc2c(=O)c(-c3cnn(-c4ccccc4)c3)coc2c(CN2CCOCC2)c1O` was 2.51 µM (active); that for `CCC(=O)Nc1ccc(NC(=O)CSc2nnnn2-c2cccnc2)cc1C` was “inactive”.
For the molecule `COC(=O)N1CCC2(CCN(C(=O)Nc3ccccc3)CC2)CC1`, the AC50 result is “inactive”.
In the case of `COC(=O)N1CCC2(CCN(Cc3ccccc3OC)CC2)CC1`, the AC50 entry is “inactive”.
With `Cc1ccc2cc(C)c3nnc(SCC(=O)NCc4ccco4)n3c2c1`, the AC50 was 15.8 µM (active).
`C[C@H](N)C1CCC(C(=O)Nc2ccncc2)CC1` (some centres not stated): the AC50 result is “inactive”.
Same read-out and setting: the value for `O=C1C2Sc3[nH]c(=O)sc3C(c3ccccc3)C2C(=O)N1c1ccc(Cl)cc1` (configuration not stated) was 8.91 µM (active); that for `C[C@@H](O)[C@H]1C(=O)N2C(C(=O)O)=C(S[C@@H]3CN[C@H](C(=O)N(C)C)C3)[C@H](C)[C@H]12` was “inactive”.
Consider `O/N=C/c1ccccc1OCc1ccc(Cl)cc1`, for which the AC50 is 4.47 µM (active).
The same measure, in the same setting: the value for `Cc1ccc(-c2cnc(NC(=O)CCC(=O)N3CCCCC3)n2C)cc1` was “inactive”.
Regarding `CCCCc1cc2ccccc2c(OCCN(C)C)n1`, the activity, negative = inhibition was -4.88% [at 25.6 µM] (inactive).
With `C[C@H](N)CCCC(C)(C)O`, the activity, negative = inhibition is -15.2% [at 25.6 µM] (inactive).
Consider `Cc1cc2c(cc1C)NC(c1nc3ccccc3[nH]1)C1=C(CC(C)(C)CC1=O)N2` (configuration not stated), for which the AC50 result was “inactive”.
Same read-out and setting: the value for `NC1CCN(c2cccc(Cl)n2)CC1` was “inactive”; that for `c1ccc2c(CSc3nnc(-c4ccncc4)o3)cccc2c1` was 0.178 µM (active).
The same measure, in the same setting: the entry for `CN1CCCN(C2C3CC4CC(C3)CC2C4)CC1` (configuration not stated) is “inactive”; for `Cc1cnc(C(=O)OCC(=O)NC(C)C)cn1` it is “inactive”; for `Clc1ccc(-c2nc3ncccn3c2Nc2ccc3c(c2)OCCO3)cc1` it is 4.47 µM (active).
Regarding `CC(=O)Oc1cc(C(F)(F)F)ccc1C(=O)O`, the AC50 entry is “inactive”.
Same read-out and setting: the figure for `CC(/C=N\NC(=O)Cn1c(C)nc2ccccc21)=C\c1ccccc1` is 2.82 µM (active); for `CC(C)C(=O)NCCn1ccc2ccccc21` it is “inactive”; for `Cc1cc(=O)c2c(O)c(O)ccc2o1` it is “inactive”.
On the same count and under the same terms, the value for `O=C(Nc1ccnc(-c2cccnc2)n1)c1ccccc1Cl` was 15.8 µM (active); that for `COc1ccc(NC(=O)N2CCCC3(CCN(C(=O)c4ccco4)CC3)C2)cc1` was “inactive”; that for `O=C(Nc1ccccc1)N1CCCC(c2nc(-c3ccc(F)cc3)no2)C1` (configuration not stated) was 14.1 µM (active).
The same measure, in the same setting: the entry for `O=[N+]([O-])c1ccc(Cl)c(-c2ccc(/C=N/c3c(-c4ccco4)nc4ccccn34)o2)c1` is “inactive”.
`COc1cc(C)cc(OC)c1/C=C\C(=O)O`: the activity, negative = inhibition was -15.8% [at 11.4 µM] (inactive).
For the molecule `C#CCCCO/N=C1/C[C@@H](O)[C@@H](O)[C@@H]2[C@@H]3C(=O)N([C@@H](C)c4ccccc4)C(=O)[C@H]3CC[C@@H]12`, the activity, negative = inhibition is -23.8% [at 11.4 µM] (inactive).
For `CCOC(=O)CCCc1c[nH]c2ccccc12`, the AC50 is 7.94 µM (active).
Consider `Cc1cccc(CNc2nc(-c3ccoc3)nc3ccccc23)c1`, for which the activity, negative = inhibition was -6.69% [at 2.29 µM] (inactive).
Same read-out and setting: the figure for `CC[C@H]1C(=O)OC[C@H]1Cc1cncn1C` is -28.6% [at 25.6 µM] (inactive).
Regarding `CN1CCCC[C@@H]1CCN1c2ccccc2Sc2ccc(S(C)=O)cc21` (some centres not stated), the AC50 entry is “inactive”.
As to `CNc1nc(-c2ccccc2CN(C)C)nc2ccccc12`, the activity, negative = inhibition is 4.11% [at 2.29 µM] (inactive).
As to `CN(C)Cc1ccccc1-c1nc(NCc2cccs2)c2ccccc2n1`, the activity, negative = inhibition was 5.46% [at 2.29 µM] (inactive).
Consider `C[C@@H](CN(C)C)CN1c2ccccc2CCc2ccccc21`, for which the AC50 entry is “inactive”.
On to `O=C1O[C@H](CN2CCOCC2)CN1/N=C\c1ccc([N+](=O)[O-])o1`, for which the AC50 result was “inactive”.
In the case of `Cn1c(C(F)(F)F)nc2c(=O)oc3ccccc3c21`, the AC50 entry is “inactive”.
As to `CCOC(=O)c1cc(CC)sc1NC(=O)C(c1ccccc1)c1ccccc1`, the AC50 was 6.31 µM (active).
Still for that read-out and setting: the value for `COC(=O)[C@@]1(Cc2ccc(OC)cc2)[C@H]2c3cc(C(=O)N4CCCC4)n(Cc4ccc(Cl)c(C(F)(F)F)c4)c3C[C@H]2CN1C(=O)c1ccccc1` was 20 µM (active).
The same measure, in the same setting: the figure for `CC1(C)CC(=O)C(CCCN2C(=O)c3ccccc3C2=O)C(=O)C1` is 17.8 µM (active).
Consider `CC(C)CN1CCC2(CC1)CCN(S(=O)(=O)c1ccccc1)CC2`, for which the AC50 result is “inactive”.
On to `N=c1n(-c2ccccc2)c(O)cc(=O)n1-c1ccccc1`, for which the AC50 result is “inactive”.
On the same count and under the same terms, the value for `Cc1c2cnccc2c(C)c2c1c1ccccc1n2CCOC(=O)c1ccccc1` was 3.16 µM (active); that for `Cc1c(O)c(=O)n(-c2ccccc2)n1C` was “inactive”.
Take `CN1CCN(c2ncc3nc(-c4cccc(C#N)c4)c(=O)n(CCC#N)c3n2)CC1`: the AC50 entry is “inactive”.
Still for that read-out and setting: the value for `CCCC(=O)Nc1nc2n(n1)C(c1ccccc1)CC(=O)N2` (configuration not stated) was “inactive”.
Take `O=C(O)C1CCN(c2ncnc3ccc(-c4ccccc4C(F)(F)F)cc23)CC1`: the activity, negative = inhibition was 4.43% [at 2.29 µM] (inactive).
As to `O=C(NCCCn1ccnc1)Nc1ccc(Cl)cc1`, the AC50 is 0.316 µM (active).
The same measure, in the same setting: the value for `COc1ccc(OC)c(NC(=O)[C@H]2CC=CC[C@H]2C(=O)O)c1` was “inactive”.
Same read-out and setting: the value for `CCCCCCN1C=CC(=C/C=C(\C#N)C(=O)OCC)C=C1` was 2.24 µM (active).
On to `Cc1nc2cnc(N3CCNCC3)nc2n(-c2ccccc2)c1=O`, for which the AC50 result is “inactive”.
Regarding `O=C(Nc1ccc(Br)cc1)C1CCC(=O)N1Cc1ccccc1Cl` (configuration not stated), the AC50 was 0.447 µM (active).
As to `O=C(NNS(=O)(=O)c1ccc(Cl)cc1)c1cnn(-c2ccccc2)c1-n1cccc1`, the AC50 was 1.78 µM (active).
On the same count and under the same terms, the value for `Cc1ccc(-c2noc(CN3CCN(C(c4ccccc4)c4ccccc4)CC3)n2)cc1` was 5.01 µM (active); that for `CC(N)=NCCCC[C@H](N)C(=O)O` was “inactive”.
On the same count and under the same terms, the entry for `Cc1ccc(CCN2CC(C(=O)NCCCN(C)Cc3ccccc3)CC2=O)cc1` (configuration not stated) is “inactive”; for `CCCC[C@@H]1C[C@H]1C(NC(=O)c1ccco1)c1ccc(Cl)cc1` (some centres not stated) it is 3.98 µM (active); for `O=C(Nc1ccccc1)N1CC[C@@]2(CCCN(C(=O)c3cnccn3)C2)C1` it is “inactive”.
On the same count and under the same terms, the value for `COC(=O)c1scc(C)c1NC(=O)Cc1ccccc1` was “inactive”.
For the molecule `CC(C)(C)c1ccc(CN(Cc2ccco2)Cc2nnnn2C2CCCC2)cc1`, the AC50 was 3.55 µM (active).
As to `NC(Cc1ccccc1)=NCC(=O)O`, the activity, negative = inhibition was -1.5% [at 11.4 µM] (inactive).
As to `O=C(CSCc1ccccc1)Nc1ccc(S(=O)(=O)N2CCOCC2)cc1`, the AC50 was 10 µM (active).
Turning to `CCNc1ncc2nc(-c3cc(F)cc(F)c3)c(=O)n(CCC#N)c2n1`, the AC50 result is “inactive”.
Same read-out and setting: the value for `O[C@@H](C1=C/C(=C\c2ccncc2)c2ccccc21)c1ccncc1` was 0.1 µM (active); that for `C[C@H](C[C@H](N)C(=O)O)C(=O)O` was “inactive”.
Consider `CC(C)C(NC(=O)C1CCCCC1)C(=O)NCc1ccccn1` (configuration not stated), for which the AC50 result is “inactive”.
With `CCOC(=O)Cc1csc(NC(=O)CCCCCN2C(=O)c3ccccc3C2=O)n1`, the AC50 was 1.26 µM (active).
As for `COc1ccc2[nH]cc(CCNc3ccnc(-c4ccc(N(C)C)cc4)n3)c2c1`, the activity, negative = inhibition was -7.16% [at 2.29 µM] (inactive).
On to `Cc1ccc2nc(NC(=O)CSCC(=O)OCC(=O)c3ccc(Br)cc3)sc2c1`, for which the AC50 is 14.1 µM (active).
Still for that read-out and setting: the entry for `N[C@@H](C(=O)O)c1ccc(C(=O)O)cc1` is “inactive”.
With `Cc1ccccc1-c1nc(N(C)Cc2ccco2)c2ccccc2n1`, the activity, negative = inhibition was -11% [at 2.29 µM] (inactive).
As to `CC(=O)N[C@H](Cc1ccc(O)cc1)C(=O)O`, the activity, negative = inhibition was 2.06% [at 11.4 µM] (inactive).
As to `Oc1ccc(Cl)cc1C=Nc1cnc2ccccc2c1`, the activity, negative = inhibition is 1.22% [at 11.4 µM] (inactive).
With `Nc1ncnc2c1cnn2-c1ccccc1`, the AC50 result was “inactive”.
For the molecule `O=C(/C=C/c1ccc(Cl)cc1)NCCN1CCOCC1`, the AC50 result was “inactive”.
The same measure, in the same setting: the figure for `CCCSC1=C(C#N)C(c2cccnc2)C(C(=O)OCC)=C(c2ccccc2)N1` (configuration not stated) is 8.91 µM (active).
